Laboratory results reported in publication PMC7862700, “An all-to-all approach to the identification of sequence-specific readers for epigenetic DNA modifications on cytosine”.

Experiments:
Assay in all cases: DAPPL (digital affinity profiling via proximity ligation, sequencing); 10 mM Tris-HCl pH 7.5, 50 mM NaCl, 1 mM DTT, 4% glycerol, room temperature, 30 min; GST-TFs on glutathione beads, 16-mer random dsDNA library, 0.1% formaldehyde crosslink after washing; high values mean tight binding
FLI1 = target: T1, FLI1 (Homo sapiens, UniProt Q01543 1-452); details: protein: recombinant; tags: N-terminal GST; dsDNA, one strand shown
T1 sequence: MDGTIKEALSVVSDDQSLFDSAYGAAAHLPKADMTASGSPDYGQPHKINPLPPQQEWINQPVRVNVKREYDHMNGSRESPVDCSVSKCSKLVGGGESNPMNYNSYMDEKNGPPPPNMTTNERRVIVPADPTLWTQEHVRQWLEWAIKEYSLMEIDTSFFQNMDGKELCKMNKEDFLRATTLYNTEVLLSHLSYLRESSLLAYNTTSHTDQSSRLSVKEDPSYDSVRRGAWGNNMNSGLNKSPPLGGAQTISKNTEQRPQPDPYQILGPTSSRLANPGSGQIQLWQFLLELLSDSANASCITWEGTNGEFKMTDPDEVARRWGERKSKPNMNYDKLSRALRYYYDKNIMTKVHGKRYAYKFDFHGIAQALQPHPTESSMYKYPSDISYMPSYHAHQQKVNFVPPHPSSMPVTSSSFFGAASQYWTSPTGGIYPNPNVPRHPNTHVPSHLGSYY
How it was run: (§1)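 A tag-only sample was pooled with DNA-barcoded human transcription factors that had been expressed in yeast as GST fusions and captured on glutathione beads. The pools were incubated for 30 min at room temperature with 200 nmole of a random double-stranded 16-mer DNA library in Tris/NaCl/DTT/glycerol buffer, then washed, crosslinked with 0.1% formaldehyde, proximity-ligated (BsaI/T4 ligase, 1 h, 37 °C), PCR-amplified and sequenced on an Illumina NextSeq500. Binding signal is each hexamer's read frequency for a factor divided by its frequency for the tag-only sample.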

ELK1 = target: T2, ELK1 (Homo sapiens, UniProt P19419 1-428); details: protein: recombinant; tags: N-terminal GST; dsDNA, one strand shown
T2 sequence: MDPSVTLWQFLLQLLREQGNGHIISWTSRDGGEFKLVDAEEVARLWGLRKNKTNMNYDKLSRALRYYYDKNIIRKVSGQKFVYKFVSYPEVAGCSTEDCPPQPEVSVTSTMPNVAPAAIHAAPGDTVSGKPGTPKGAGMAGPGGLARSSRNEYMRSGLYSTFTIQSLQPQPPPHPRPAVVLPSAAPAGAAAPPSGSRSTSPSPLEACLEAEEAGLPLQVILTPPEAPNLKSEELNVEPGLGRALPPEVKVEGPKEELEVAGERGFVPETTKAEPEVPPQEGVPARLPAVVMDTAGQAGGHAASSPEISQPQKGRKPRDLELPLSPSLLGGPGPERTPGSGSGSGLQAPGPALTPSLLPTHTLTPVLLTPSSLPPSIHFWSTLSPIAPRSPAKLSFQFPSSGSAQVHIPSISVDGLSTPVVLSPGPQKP
How it was run: as §1

GABPA = target: T3, GABPA (Homo sapiens, UniProt Q06546 1-454); details: protein: recombinant; tags: N-terminal GST; dsDNA, one strand shown
T3 sequence: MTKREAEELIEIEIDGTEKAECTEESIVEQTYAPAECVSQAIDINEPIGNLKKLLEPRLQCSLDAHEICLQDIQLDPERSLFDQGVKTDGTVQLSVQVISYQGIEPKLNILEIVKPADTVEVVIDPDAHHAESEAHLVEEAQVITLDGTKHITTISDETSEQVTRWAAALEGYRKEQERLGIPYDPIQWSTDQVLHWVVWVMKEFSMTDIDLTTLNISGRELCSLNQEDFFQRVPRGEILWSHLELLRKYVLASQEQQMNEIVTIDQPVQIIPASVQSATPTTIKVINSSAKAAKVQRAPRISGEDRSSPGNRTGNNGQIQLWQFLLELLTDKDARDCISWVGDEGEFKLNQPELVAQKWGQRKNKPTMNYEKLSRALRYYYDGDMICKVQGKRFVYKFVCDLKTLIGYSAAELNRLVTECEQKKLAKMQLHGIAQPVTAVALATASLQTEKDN
How it was run: as §1

ERG = target: T4, ERG (Homo sapiens, UniProt P11308 1-479); details: protein: recombinant; tags: N-terminal GST; dsDNA, one strand shown
T4 sequence: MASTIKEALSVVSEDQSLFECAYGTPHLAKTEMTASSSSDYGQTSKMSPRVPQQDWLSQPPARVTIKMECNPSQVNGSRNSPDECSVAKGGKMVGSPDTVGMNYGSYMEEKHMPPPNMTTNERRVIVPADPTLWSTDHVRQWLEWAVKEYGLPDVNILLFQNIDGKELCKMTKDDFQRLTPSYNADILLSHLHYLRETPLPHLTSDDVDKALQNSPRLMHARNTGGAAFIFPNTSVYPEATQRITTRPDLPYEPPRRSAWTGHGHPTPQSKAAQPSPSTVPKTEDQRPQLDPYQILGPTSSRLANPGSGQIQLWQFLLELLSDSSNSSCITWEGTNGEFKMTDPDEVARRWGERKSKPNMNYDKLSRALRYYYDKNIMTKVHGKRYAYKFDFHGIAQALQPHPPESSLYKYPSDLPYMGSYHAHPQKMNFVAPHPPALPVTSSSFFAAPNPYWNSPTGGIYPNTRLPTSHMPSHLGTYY
How it was run: as §1

ELF1 = ELF1 (Homo sapiens, UniProt P32519 1-619); details: protein: recombinant; tags: N-terminal GST; dsDNA, one strand shown
Chain of ELF1 (P32519 whole entry): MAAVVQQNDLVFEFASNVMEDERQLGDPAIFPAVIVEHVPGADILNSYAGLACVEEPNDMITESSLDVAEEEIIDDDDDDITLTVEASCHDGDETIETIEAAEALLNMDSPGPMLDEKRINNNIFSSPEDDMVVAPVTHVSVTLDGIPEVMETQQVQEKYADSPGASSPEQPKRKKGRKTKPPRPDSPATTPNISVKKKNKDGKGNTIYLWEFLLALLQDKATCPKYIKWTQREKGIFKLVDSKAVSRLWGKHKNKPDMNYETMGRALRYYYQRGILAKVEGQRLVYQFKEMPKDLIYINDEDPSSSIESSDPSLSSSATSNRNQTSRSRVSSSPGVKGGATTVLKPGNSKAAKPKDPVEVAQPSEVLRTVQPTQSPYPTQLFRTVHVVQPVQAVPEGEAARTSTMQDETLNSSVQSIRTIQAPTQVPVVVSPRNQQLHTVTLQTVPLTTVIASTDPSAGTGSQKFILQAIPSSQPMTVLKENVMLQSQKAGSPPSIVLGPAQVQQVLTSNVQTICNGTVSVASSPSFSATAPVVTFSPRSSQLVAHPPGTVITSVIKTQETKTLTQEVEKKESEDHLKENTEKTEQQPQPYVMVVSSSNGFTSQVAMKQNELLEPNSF
How it was run: as §1

EHF = target: T5, EHF (Homo sapiens, UniProt Q9NZC4 1-300); details: protein: recombinant; tags: N-terminal GST; dsDNA, one strand shown
T5 sequence: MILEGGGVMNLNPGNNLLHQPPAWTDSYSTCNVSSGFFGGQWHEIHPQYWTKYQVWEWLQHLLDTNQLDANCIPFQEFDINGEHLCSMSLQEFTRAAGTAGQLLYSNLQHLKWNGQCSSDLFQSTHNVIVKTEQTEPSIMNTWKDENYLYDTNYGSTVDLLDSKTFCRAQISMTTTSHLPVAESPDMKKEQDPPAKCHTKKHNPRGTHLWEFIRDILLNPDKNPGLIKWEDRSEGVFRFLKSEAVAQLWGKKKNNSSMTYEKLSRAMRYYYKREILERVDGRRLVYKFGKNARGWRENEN
How it was run: as §1

SPI1 = SPI1 (Homo sapiens, UniProt P17947 1-270); details: protein: recombinant; tags: N-terminal GST; dsDNA, one strand shown
How it was run: as §1

SPIB = SPIB (Homo sapiens, UniProt Q01892 1-262); details: protein: recombinant; tags: N-terminal GST; dsDNA, one strand shown
Chain of SPIB (Q01892 whole entry): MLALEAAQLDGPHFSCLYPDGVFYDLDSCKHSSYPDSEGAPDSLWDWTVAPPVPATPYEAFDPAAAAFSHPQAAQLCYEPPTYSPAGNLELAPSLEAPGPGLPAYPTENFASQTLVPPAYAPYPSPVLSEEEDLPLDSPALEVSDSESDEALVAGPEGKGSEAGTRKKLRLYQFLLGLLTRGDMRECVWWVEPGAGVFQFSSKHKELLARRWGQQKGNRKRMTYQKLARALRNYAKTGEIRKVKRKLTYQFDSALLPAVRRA
How it was run: as §1

ELK3 = target: T6, ELK3 (Homo sapiens, UniProt P41970 1-407); details: protein: recombinant; tags: N-terminal GST; dsDNA, one strand shown
T6 sequence: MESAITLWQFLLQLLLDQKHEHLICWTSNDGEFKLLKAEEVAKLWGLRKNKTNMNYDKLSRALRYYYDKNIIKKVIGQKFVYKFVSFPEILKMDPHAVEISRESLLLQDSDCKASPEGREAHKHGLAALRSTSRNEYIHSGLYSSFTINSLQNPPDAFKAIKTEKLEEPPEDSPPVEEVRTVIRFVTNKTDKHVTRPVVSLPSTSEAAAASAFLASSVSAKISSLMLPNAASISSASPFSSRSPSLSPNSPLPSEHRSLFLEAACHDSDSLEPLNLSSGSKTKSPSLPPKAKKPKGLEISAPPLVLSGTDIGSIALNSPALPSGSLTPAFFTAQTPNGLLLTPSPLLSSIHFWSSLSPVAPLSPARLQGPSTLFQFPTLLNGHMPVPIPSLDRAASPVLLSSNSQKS
How it was run: as §1

FEV = target: T7, FEV (Homo sapiens, UniProt Q99581 1-238); details: protein: recombinant; tags: N-terminal GST; dsDNA, one strand shown
T7 sequence: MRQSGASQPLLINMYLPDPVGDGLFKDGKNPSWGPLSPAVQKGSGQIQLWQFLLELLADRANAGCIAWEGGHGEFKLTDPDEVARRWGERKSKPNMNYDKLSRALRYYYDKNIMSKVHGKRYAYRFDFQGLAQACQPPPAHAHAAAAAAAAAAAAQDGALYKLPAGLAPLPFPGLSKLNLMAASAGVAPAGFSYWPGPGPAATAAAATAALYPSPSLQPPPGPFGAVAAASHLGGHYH
How it was run: as §1

ETV5 = ETV5 (Homo sapiens, UniProt P41161 1-510); details: protein: recombinant; tags: N-terminal GST; dsDNA, one strand shown
Chain of ETV5 (P41161 whole entry): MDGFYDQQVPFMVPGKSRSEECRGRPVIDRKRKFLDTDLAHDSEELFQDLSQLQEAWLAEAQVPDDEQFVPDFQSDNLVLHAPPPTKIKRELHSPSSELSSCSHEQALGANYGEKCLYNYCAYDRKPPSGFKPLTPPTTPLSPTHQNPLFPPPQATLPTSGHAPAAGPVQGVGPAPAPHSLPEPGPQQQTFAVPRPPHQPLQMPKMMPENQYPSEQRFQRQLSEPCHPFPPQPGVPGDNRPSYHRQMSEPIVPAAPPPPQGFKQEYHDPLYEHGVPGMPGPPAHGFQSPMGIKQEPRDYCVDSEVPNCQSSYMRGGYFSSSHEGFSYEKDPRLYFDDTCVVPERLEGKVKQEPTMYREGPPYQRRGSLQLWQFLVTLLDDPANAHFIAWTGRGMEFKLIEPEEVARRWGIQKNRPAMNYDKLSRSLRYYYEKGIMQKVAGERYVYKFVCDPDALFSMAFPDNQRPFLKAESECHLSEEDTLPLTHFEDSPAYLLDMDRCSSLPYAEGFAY
How it was run: as §1

HSF1 = HSF1 (Homo sapiens, UniProt Q00613 1-529); details: protein: recombinant; tags: N-terminal GST; chain copies: 3; dsDNA, one strand shown
Chain of HSF1 (Q00613 whole entry): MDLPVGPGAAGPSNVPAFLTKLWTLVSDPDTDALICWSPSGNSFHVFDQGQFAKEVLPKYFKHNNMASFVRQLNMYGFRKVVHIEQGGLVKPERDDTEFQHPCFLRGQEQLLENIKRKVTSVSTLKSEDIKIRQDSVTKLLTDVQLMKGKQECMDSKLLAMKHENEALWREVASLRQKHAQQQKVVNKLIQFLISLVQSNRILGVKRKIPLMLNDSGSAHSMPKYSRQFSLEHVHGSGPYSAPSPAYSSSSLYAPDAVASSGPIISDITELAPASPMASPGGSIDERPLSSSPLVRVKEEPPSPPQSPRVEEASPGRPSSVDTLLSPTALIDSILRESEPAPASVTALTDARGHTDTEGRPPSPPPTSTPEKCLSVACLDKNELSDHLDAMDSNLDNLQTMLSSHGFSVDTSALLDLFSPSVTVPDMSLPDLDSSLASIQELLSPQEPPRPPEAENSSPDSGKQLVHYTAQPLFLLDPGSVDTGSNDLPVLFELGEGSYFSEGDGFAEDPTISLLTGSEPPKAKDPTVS
How it was run: as §1

SPIC = target: T8, SPIC (Homo sapiens, UniProt Q8N5J4 1-248); details: protein: recombinant; tags: N-terminal GST; dsDNA, one strand shown
T8 sequence: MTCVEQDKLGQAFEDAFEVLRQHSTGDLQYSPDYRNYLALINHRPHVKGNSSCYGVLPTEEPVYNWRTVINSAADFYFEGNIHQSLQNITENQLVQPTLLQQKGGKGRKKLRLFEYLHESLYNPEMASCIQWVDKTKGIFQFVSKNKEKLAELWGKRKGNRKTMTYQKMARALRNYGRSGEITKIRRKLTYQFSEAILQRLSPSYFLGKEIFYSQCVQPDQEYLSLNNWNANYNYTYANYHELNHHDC
How it was run: as §1

ELF4 = ELF4 (Homo sapiens, UniProt Q99607 1-663); details: protein: recombinant; tags: N-terminal GST; dsDNA, one strand shown
Chain of ELF4 (Q99607 whole entry): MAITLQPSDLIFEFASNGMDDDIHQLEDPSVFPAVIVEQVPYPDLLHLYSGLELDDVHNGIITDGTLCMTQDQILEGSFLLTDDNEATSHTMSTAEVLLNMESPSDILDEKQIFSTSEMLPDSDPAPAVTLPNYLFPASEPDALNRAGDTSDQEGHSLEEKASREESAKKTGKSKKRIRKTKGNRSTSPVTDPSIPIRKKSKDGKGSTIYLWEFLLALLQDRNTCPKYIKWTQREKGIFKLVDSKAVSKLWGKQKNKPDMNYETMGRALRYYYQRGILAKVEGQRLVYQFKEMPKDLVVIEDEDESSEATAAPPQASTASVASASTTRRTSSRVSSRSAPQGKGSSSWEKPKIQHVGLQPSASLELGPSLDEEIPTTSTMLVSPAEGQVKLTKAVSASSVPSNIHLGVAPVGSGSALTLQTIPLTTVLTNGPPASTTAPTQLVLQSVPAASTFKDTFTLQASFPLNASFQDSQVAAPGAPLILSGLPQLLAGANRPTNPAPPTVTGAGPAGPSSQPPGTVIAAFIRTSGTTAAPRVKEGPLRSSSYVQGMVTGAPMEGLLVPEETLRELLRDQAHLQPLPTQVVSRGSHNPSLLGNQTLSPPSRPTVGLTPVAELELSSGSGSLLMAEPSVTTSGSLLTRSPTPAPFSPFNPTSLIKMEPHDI
How it was run: as §1

ELK4 = target: T9, ELK4 (Homo sapiens, UniProt P28324-2 1-405); details: protein: recombinant; tags: N-terminal GST; dsDNA, one strand shown
T9 sequence: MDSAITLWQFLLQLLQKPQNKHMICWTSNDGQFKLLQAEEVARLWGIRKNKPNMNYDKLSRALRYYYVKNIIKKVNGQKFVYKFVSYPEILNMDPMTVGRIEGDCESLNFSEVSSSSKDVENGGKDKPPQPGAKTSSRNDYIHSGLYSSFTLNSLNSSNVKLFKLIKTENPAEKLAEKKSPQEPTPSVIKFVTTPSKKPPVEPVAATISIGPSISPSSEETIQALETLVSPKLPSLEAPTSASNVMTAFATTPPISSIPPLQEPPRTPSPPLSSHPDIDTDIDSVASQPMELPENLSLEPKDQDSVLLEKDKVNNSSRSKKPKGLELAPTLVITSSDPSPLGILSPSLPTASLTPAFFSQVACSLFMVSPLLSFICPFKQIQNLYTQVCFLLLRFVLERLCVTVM
How it was run: as §1

ETV2 = target: T10, ETV2 (Homo sapiens, UniProt O00321 1-342); details: protein: recombinant; tags: N-terminal GST; dsDNA, one strand shown
T10 sequence: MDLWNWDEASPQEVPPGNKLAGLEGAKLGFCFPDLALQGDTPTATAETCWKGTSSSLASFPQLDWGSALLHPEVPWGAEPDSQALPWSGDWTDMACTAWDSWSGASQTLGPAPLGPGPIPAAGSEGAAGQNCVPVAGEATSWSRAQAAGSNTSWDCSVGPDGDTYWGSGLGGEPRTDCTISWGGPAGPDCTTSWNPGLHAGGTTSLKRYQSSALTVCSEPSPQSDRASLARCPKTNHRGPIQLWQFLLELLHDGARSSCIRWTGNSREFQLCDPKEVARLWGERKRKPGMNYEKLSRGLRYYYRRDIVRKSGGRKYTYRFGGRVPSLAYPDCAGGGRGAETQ
How it was run: as §1

ELF3 = target: T11, ELF3 (Homo sapiens, UniProt P78545 1-371); details: protein: recombinant; tags: N-terminal GST; dsDNA, one strand shown
T11 sequence: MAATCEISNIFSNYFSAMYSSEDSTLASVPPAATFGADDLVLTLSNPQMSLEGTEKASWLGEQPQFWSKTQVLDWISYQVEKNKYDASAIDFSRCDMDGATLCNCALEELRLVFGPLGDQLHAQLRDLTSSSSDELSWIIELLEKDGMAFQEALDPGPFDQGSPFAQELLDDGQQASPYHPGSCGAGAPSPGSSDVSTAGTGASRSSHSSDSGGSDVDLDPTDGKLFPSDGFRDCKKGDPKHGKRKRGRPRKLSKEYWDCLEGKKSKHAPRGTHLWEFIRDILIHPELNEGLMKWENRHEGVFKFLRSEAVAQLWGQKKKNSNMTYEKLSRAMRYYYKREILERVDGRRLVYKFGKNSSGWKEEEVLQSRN
How it was run: as §1

CRX = CRX (Homo sapiens, UniProt O43186 1-299); details: protein: recombinant; tags: N-terminal GST; dsDNA, one strand shown
Chain of CRX (O43186 whole entry): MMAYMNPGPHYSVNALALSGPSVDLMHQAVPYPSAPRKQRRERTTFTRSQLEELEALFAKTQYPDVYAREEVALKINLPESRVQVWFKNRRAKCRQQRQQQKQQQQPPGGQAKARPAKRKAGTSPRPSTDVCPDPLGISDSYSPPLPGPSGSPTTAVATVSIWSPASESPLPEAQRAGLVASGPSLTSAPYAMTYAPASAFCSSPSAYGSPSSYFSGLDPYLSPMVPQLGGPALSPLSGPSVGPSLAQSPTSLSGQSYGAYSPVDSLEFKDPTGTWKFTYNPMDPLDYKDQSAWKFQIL
How it was run: as §1

ETV1 = ETV1 (Homo sapiens, UniProt P50549 1-477); details: protein: recombinant; tags: N-terminal GST; dsDNA, one strand shown
Chain of ETV1 (P50549 whole entry): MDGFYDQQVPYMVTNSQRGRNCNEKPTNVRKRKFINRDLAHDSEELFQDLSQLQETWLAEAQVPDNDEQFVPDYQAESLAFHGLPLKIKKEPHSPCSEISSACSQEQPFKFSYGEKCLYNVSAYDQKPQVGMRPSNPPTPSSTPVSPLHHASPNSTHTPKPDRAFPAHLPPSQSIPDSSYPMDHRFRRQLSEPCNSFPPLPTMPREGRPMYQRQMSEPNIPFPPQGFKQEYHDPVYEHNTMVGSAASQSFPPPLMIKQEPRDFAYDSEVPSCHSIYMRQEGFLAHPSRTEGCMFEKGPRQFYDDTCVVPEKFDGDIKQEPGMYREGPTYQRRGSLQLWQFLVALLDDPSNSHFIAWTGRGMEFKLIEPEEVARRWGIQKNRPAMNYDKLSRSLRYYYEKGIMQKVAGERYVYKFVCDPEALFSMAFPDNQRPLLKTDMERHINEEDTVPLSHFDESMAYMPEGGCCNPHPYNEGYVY
How it was run: as §1

AAAGAT
binding signal (FLI1): 1.18 fold enrichment (6-mer frequency, TF over GST control) | binding signal (ELK1): 1.21 fold enrichment (6-mer frequency, TF over GST control) | binding signal (GABPA): 1.21 fold enrichment (6-mer frequency, TF over GST control) | binding signal (ERG): 1.21 fold enrichment (6-mer frequency, TF over GST control) | binding signal (ELF1): 1.26 fold enrichment (6-mer frequency, TF over GST control) | binding signal (EHF): 1.18 fold enrichment (6-mer frequency, TF over GST control) | binding signal (SPI1): 1.23 fold enrichment (6-mer frequency, TF over GST control) | binding signal (SPIB): 1.3 fold enrichment (6-mer frequency, TF over GST control) | binding signal (ELK3): 1.13 fold enrichment (6-mer frequency, TF over GST control) | binding signal (FEV): 1.15 fold enrichment (6-mer frequency, TF over GST control) | binding signal (ETV5): 1.25 fold enrichment (6-mer frequency, TF over GST control) | binding signal (HSF1): 1.67 fold enrichment (6-mer frequency, TF over GST control) | binding signal (SPIC): 1.22 fold enrichment (6-mer frequency, TF over GST control) | binding signal (ELF4): 1.24 fold enrichment (6-mer frequency, TF over GST control) | binding signal (ELK4): 1.24 fold enrichment (6-mer frequency, TF over GST control) | binding signal (ETV2): 1.17 fold enrichment (6-mer frequency, TF over GST control) | binding signal (ELF3): 1.16 fold enrichment (6-mer frequency, TF over GST control) | binding signal (CRX): 1.75 fold enrichment (6-mer frequency, TF over GST control) | binding signal (ETV1): 1.27 fold enrichment (6-mer frequency, TF over GST control)
